Values joined by “and” are separate entries in the source; they are usually repeats but may differ in a detail not shown here. Equal values may be shown once. Records with an inconclusive call do not appear. A call without a number means that no potency is given here. Some compounds were tested as several samples or in several runs, with calls that do not always agree. Active and inactive are the calls of the source. Unless noted, the call rests on the fitted dose curve; in most records, active means well fitted curve in the direction sought with a large enough effect in the repeat runs; inconclusive means weak or mixed curves; inactive means no such curve, though single readings can be large; an effect the other way counts as inactive or inconclusive.
How the values were obtained:
[1] = qHTS assay to identify small molecule agonists of the estrogen receptor alpha (ER-alpha) signaling pathway in the presence of an antagonist - cell viability counter screen (AID 1259386);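 further: cells exposed to compounds for 22 h at 37 °C before the viability read; nearly all actives have a fitted effect of over 30% in size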; further: potency means the concentration at half of the fitted maximal effect
In short: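 Cell viability in VM7Luc4E2 cells (endogenous full-length ER-alpha) measured by CellTiter-Fluor fluorescence in the same wells as the luciferase screen. Cells pre-cultured 5 days in charcoal-stripped serum, then treated 22 h with compounds at 15 concentrations plus 10.0nM ICI-182,780.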

[2] = target: Progesterone receptor (Homo sapiens) (UniProt P06401); experiment: qHTS assay to identify small molecule agonists of the progesterone receptor (PR) signaling pathway (AID 1346784; calls by dose curve; further: nearly all actives have a fitted effect of over 30% in size; further: potency means the concentration at half of the fitted maximal effect)
In short: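 Using charcoal-stripped serum (2%) to limit endogenous steroids, PR-UAS-bla HEK 293T cells received compounds for 16 hr at 37C after 6 hr plating; beta-lactamase FRET fluorescence was recorded following 2 hr substrate loading at room temperature.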

[3] = target: Progesterone receptor (Homo sapiens) (UniProt P06401); experiment: qHTS assay to identify small molecule antagonists of the progesterone receptor (PR) signaling pathway (AID 1346795; active means well fitted inhibition curve with a large enough effect in the signal ratio in the repeat runs, not every such curve was filed as active; the % refers to the signal ratio; further: potency means the concentration at half of the fitted maximal effect)
In short: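 Inhibition of R5020-induced (1 nM final) beta-lactamase reporter signal in PR-UAS-bla HEK293T cells was scored by FRET fluorescence after overnight (16 hr) compound treatment.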

[4] = qHTS assay to identify small molecule antagonists of the progesterone receptor (PR) signaling pathway - cell viability counter screen (AID 1346798); further: nearly all actives have a fitted effect of over 50% in size; further: potency means the concentration at half of the fitted maximal effect
In short: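 ATP content as viability readout: CellTiter-Glo luminescence, 30 min room temperature, in PR-UAS-bla HEK293T cells after 16 hr compound/R5020 treatment at 37C and 5% CO2.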

[5] = qHTS assay to identify small molecule agonists of the progesterone receptor (PR) signaling pathway - cell viability counter screen (AID 1346799; calls by dose curve; further: nearly all actives have a fitted effect of over 45% in size; further: potency means the concentration at half of the fitted maximal effect)
In short: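 Cytotoxicity in PR-bla HEK293T cells: 16 h compound, 37C; CellTiter-Glo added post-FRET read; luminescence after 30 min RT.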

[6] = qHTS assay to identify small molecule antagonists of the TGF-beta/Smad signaling pathway - cell viability counter screen (AID 1346824); further: nearly all actives have a fitted effect of over 50% in size; further: potency means the concentration at half of the fitted maximal effect
In short: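 SBE-bla HEK 293T cells were plated overnight at 37 C, then given compounds in DMSO plus TGF-beta1 (added as 0.25 ng/mL solution) for 5 hr. After the bla read, CellTiter-Glo was added to the same wells and luminescence read after 30 min at room temperature.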

[7] = qHTS assay to identify small molecule agonists of the TGF-beta/Smad signaling pathway - cell viability counter screen (AID 1346829); further: top concentration of the series differs between compounds; nearly all actives have a fitted effect of over 45% in size
In short: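 Same-well cytotoxicity: CellTiter-Glo added after the 2 hr room-temperature beta-lactamase substrate step, luminescence measured 30 min later; cells had 5 hr of compound at 37 C.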

[8] = qHTS assay to identify small molecule agonists of the TGF-beta/Smad signaling pathway (AID 1346859; active means well fitted activation curve with a large enough effect in the signal ratio in the repeat runs, not every such curve was filed as active; the % refers to the signal ratio; further: series mostly up to about 77 µM)
In short: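 Stable Smad binding element-beta-lactamase HEK 293T cells; 5 hr compound exposure at 37 C under 5% CO2; 2 hr room-temperature substrate step; fluorescence excited at 405 nm, collected at 460 nm and 530 nm.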

[9] = target: Thyrotropin-releasing hormone receptor (Homo sapiens) (UniProt P34981); experiment: qHTS assay to identify small molecule antagonists of the thyrotropin-releasing hormone receptor (TRHR) signaling pathway (AID 1346877; active means well fitted inhibition curve with a large enough effect in the repeat runs, not every such curve was filed as active; further: potency means the concentration at half of the fitted maximal effect; on activity, negative = inhibition: series mostly up to about 51 µM)
In short: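 TRHR-expressing HEK293 cells loaded with calcium dye for 2 h at 37 C; compounds pre-incubated 5 min at room temperature before TRH challenge at 1 nM final. Intracellular calcium fluorescence read kinetically for 3 min; 15 concentrations in triplicate.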

[10] = target: Thyrotropin receptor (Homo sapiens) (UniProt P16473); experiment: qHTS assay to identify small molecule antagonists of the thyroid stimulating hormone receptor (TSHR) signaling pathway (AID 1259385; calls by dose curve; further: nearly all actives have a fitted effect of over 20% in size; further: potency means the concentration at half of the fitted maximal effect)
In short: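 TSHR-HEK293 cells were plated and held 18 h at 37C/5% CO2, then given compound plus Ro20-1724 and stimulated with TSH at 1.5 ng/mL final. After 30 min at room temperature, cAMP was detected with cAMP-d2/anti-cAMP-cryptate (1 h) by fluorescence.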

Progesterone receptor (Homo sapiens), sequence (P06401 whole entry, looked up): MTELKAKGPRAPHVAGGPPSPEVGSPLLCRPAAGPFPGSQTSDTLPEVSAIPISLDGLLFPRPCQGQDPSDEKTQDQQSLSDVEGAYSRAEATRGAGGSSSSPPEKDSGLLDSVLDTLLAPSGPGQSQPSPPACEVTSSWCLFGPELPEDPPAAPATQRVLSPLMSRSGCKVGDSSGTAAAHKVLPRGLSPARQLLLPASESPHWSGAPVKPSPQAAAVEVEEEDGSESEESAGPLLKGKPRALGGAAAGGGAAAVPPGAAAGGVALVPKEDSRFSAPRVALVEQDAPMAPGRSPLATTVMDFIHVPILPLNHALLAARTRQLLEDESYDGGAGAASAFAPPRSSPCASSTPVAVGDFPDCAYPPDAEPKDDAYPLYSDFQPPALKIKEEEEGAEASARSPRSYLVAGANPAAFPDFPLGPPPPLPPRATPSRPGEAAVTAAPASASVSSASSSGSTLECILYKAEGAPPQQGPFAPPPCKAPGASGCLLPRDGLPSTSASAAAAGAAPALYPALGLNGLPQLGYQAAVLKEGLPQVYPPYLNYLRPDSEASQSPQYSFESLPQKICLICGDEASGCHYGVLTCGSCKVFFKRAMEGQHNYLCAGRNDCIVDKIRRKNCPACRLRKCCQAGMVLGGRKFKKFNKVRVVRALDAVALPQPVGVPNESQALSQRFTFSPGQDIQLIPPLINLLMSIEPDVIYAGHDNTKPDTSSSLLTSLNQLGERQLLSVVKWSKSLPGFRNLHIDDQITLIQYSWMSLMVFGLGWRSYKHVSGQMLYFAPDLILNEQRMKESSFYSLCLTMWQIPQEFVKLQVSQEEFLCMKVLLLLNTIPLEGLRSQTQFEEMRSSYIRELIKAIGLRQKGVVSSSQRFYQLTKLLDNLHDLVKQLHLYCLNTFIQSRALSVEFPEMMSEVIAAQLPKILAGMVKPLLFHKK
Thyrotropin receptor (Homo sapiens), sequence (P16473 whole entry, looked up): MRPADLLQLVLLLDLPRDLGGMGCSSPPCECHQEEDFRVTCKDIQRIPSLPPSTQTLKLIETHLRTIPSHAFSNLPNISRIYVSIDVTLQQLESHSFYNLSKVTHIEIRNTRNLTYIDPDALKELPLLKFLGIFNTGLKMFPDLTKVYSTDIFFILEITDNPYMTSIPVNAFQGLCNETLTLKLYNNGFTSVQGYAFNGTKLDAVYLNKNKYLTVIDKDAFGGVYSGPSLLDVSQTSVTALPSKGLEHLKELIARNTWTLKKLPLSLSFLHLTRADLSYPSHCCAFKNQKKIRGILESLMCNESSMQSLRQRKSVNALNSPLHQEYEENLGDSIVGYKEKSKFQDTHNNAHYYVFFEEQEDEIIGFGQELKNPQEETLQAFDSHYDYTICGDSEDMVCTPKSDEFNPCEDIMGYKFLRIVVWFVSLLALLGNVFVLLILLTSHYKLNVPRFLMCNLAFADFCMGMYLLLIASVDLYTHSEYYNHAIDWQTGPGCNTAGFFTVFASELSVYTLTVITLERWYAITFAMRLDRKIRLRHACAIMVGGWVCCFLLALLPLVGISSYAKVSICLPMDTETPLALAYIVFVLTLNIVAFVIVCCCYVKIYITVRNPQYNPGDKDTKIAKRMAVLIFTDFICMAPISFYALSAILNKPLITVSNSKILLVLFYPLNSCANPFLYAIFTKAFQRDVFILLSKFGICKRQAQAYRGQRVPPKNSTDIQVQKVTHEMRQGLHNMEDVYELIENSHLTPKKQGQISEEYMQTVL
Thyrotropin-releasing hormone receptor (Homo sapiens), sequence (P34981 whole entry, looked up): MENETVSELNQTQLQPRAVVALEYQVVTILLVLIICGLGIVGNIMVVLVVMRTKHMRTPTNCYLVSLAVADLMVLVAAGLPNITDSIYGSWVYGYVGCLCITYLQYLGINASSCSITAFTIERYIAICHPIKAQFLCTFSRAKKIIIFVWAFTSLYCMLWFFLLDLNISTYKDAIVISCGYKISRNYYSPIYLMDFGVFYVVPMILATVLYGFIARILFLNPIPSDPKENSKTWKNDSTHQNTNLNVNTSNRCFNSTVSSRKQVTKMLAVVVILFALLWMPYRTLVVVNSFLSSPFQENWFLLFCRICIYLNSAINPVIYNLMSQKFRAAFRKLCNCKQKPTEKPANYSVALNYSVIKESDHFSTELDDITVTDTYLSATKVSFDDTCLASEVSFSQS

Compound	Potency [1]	Potency [2]	Potency [3]	Potency [4]	Potency [5]	Potency [6]	Potency [7]	outcome [8]	Potency [9]	Potency [10]	activity change, negative = inhibition [3]	activation [8]	activity, negative = inhibition [9]
O=C(/C=C/c1ccccc1)OCc1ccccc1	inactive	inactive	inactive	inactive	inactive	inactive	inactive	inactive	inactive	–	–	–	–
OCCO	inactive	inactive	inactive	inactive	inactive	inactive	inactive	inactive	inactive	–	–	–	–
CN(C)CCC=C1c2ccccc2CCc2ccccc21	inactive	inactive	54.5 µM (active)	61.1 µM (active) and 30.6 µM (active) and 16.8 µM (active)	54.5 µM (active) and 15.4 µM (active) and 16.8 µM (active)	inactive	inactive	inactive	inactive	–	–	–	–
COc1ccc(C(=O)CC(=O)c2ccc(C(C)(C)C)cc2)cc1	inactive	inactive	inactive	inactive	inactive	inactive	–	inactive	inactive	inactive	–	–	–
CCCCOCCOCCOCCO	inactive	inactive	inactive	inactive	inactive	inactive	inactive	inactive	inactive	–	–	–	–
O=C(c1ccccc1)c1ccc(O)cc1O	inactive	inactive	15.7 µM (active) and 19.3 µM (active)	49.5 µM (active)	–	inactive	inactive	inactive	inactive	inactive	–	–	–
COC(=O)CCC(=O)OC	inactive	inactive	–	inactive	inactive	inactive	–	inactive	inactive	inactive	–	–	–
O=CCc1ccccc1	inactive	inactive	inactive	inactive	inactive	inactive	inactive	inactive	inactive	–	–	–	–
CC(C)=CCC/C(C)=C\CO	inactive	inactive	inactive	inactive	–	inactive	inactive	inactive	–	inactive	–	–	–
CC(C)CC(C)(O)C#CC(C)(O)CC(C)C (stereo not drawn)	inactive	inactive	inactive	–	inactive	inactive	inactive	inactive	inactive	inactive	–	–	–
COc1ccccc1/C=C/C=O	inactive	inactive	inactive	inactive	inactive	inactive	inactive	inactive	–	–	–	–	–
CCCCc1oc2ccccc2c1C(=O)c1cc(I)c(OCCN(CC)CC)c(I)c1	inactive	inactive	–	24.5 µM (active) and 11.9 µM (active)	19.5 µM (active) and 13.3 µM (active)	inactive	–	inactive	inactive	inactive	–	–	–
O=CCCCC=O	inactive	inactive	inactive	inactive	inactive	inactive	inactive	inactive	inactive	–	–	–	–
COC(=O)c1ccccc1	inactive	inactive	inactive	inactive	inactive	inactive	inactive	inactive	inactive	–	–	–	–
CCCCNS(=O)(=O)c1ccccc1	inactive	inactive	inactive	inactive	inactive	inactive	inactive	inactive	inactive	–	–	–	–
CCCCC(CC)COCC1CO1 (stereo not drawn)	inactive	inactive	inactive	inactive	inactive	inactive	inactive	inactive	inactive	–	–	–	–
CC(C)OC(=O)C(C)(C)Oc1ccc(C(=O)c2ccc(Cl)cc2)cc1	inactive	inactive	17.2 µM (active) and 21.1 µM (active)	inactive	–	inactive	inactive	inactive	–	26.6 µM (active)	–	–	–
CCCCC(CC)COC(=O)c1ccc(N(C)C)cc1 (stereo not drawn)	inactive	inactive	inactive	inactive	inactive	inactive	inactive	inactive	–	–	–	–	–
CCC(C)CO (stereo not drawn)	inactive	inactive	inactive	inactive	inactive	inactive	inactive	inactive	–	–	–	–	–
COC(=O)C1=C(C)NC(C)=C(C(=O)OCCN(C)Cc2ccccc2)C1c1cccc([N+](=O)[O-])c1 (stereo not drawn)	54.2 µM (active) and 18.8 µM (active)	inactive	–	30.5 µM (active)	30.5 µM (active)	inactive	inactive	inactive	inactive	inactive	–	–	–
O=[N+]([O-])c1ccc2c(c1)Cc1ccccc1-2	inactive	inactive	–	inactive	inactive	inactive	inactive	inactive	–	inactive	–	–	–
S=C(NC1CCCCC1)NC1CCCCC1	inactive	inactive	3.44 µM (active)	6 µM (active) and 3.86 µM (active)	7.7 µM (active)	inactive	inactive	inactive	–	–	–	–	–
O=C1c2cccc(O)c2C(=O)c2c(O)cccc21	–	inactive	inactive	inactive	inactive	inactive	–	inactive	inactive	inactive	–	–	–
Cc1[nH]c(=O)c(C#N)cc1-c1ccncc1	inactive	–	–	inactive	2.73 µM (active) and inactive	inactive	inactive	inactive	inactive	inactive	–	–	–
Cc1c(C(N)=O)cc([N+](=O)[O-])cc1[N+](=O)[O-]	inactive	inactive	inactive	inactive	inactive	–	–	inactive	–	inactive	–	–	–
OC(CCl)CCl	inactive	inactive	inactive	inactive	inactive	inactive	inactive	inactive	–	–	–	–	–
NNc1ccc(C(=O)O)cc1	inactive	–	–	inactive	inactive	inactive	inactive	inactive	inactive	inactive	–	–	–
CC1=CCC(C(C)(C)O)CC1 (stereo not drawn)	inactive	inactive	inactive	inactive	inactive	inactive	inactive	inactive	inactive	–	–	–	–

Compound	Potency [1]	Potency [2]	Potency [3]	Potency [4]	Potency [5]	Potency [6]	Potency [7]	outcome [8]	Potency [9]	Potency [10]	activity change, negative = inhibition [3]	activation [8]	activity, negative = inhibition [9]
NC=O	inactive	inactive	inactive	inactive	inactive	inactive	inactive	inactive	–	–	–	–	–
C#C[C@]1(O)CC[C@H]2[C@@H]3CCc4cc(OC)ccc4[C@H]3CC[C@@]21C	inactive	7.7 µM (active)	–	inactive	–	inactive	inactive	inactive	inactive	inactive	–	–	–
Cc1ccc(C(=O)c2cc(O)c(O)c([N+](=O)[O-])c2)cc1	27.3 µM (active) and 29.8 µM (active)	inactive	23.7 µM (active)	inactive	–	inactive	inactive	–	inactive	inactive	–	–	–
Cc1cccc(N(C)C(=S)Oc2ccc3ccccc3c2)c1	inactive	inactive	–	inactive	–	inactive	inactive	inactive	–	inactive	–	–	–
Nc1ccc(Nc2ccccc2)cc1	30.6 µM (active) and 19.3 µM (active)	inactive	–	inactive	inactive	inactive	inactive	inactive	inactive	–	–	–	–
Cc1cc2nc3c(=O)[nH]c(=O)nc-3n(C[C@H](O)[C@H](O)[C@H](O)CO)c2cc1C	–	inactive	–	inactive	inactive	inactive	inactive	–	33.5 µM (active) and 19.8 µM (active)	–	-6.9% [at 18.9 µM] (inactive)	-2.99% [at 15.8 µM] (inactive)	-21.3% [at 10.5 µM] (inactive)
COc1cc([C@@H]2c3cc4c(cc3[C@H](O)[C@H]3COC(=O)[C@H]23)OCO4)cc(OC)c1OC	inactive	inactive	–	–	–	inactive	–	inactive	inactive	–	–	–	–
CC(=O)O[C@]1(C(C)=O)CC[C@H]2[C@@H]3C=C(Cl)C4=CC(=O)[C@@H]5C[C@@H]5[C@]4(C)[C@H]3CC[C@@]21C	inactive	–	–	inactive	–	inactive	–	–	–	–	–	–	–
C#C[C@]1(O)CC[C@H]2[C@@H]3CCC4=Cc5oncc5C[C@]4(C)[C@H]3CC[C@@]21C	inactive	–	0.0611 µM (active)	38.6 µM (active)	–	inactive	inactive	inactive	inactive	–	–	–	–
O=C(c1ccc(OCCN2CCCCC2)cc1)c1c(-c2ccc(O)cc2)sc2cc(O)ccc12	54.5 µM (active) and 30.6 µM (active)	–	30.6 µM (active) and 29.8 µM (active)	61.2 µM (active) and 61.1 µM (active) and 26.6 µM (active)	48.6 µM (active) and 68.6 µM (active) and 29.8 µM (active)	inactive	–	–	–	–	–	–	–
Cc1cccc([N+](=O)[O-])c1C	inactive	inactive	inactive	inactive	inactive	inactive	–	inactive	inactive	–	–	–	–
CC(C)OC=O	inactive	inactive	inactive	inactive	inactive	inactive	inactive	inactive	inactive	–	–	–	–
CCOC(=O)C(C#N)=C(c1ccccc1)c1ccccc1	inactive	inactive	–	inactive	inactive	inactive	inactive	inactive	–	–	–	–	–
C[C@]12CC[C@H]3[C@@H](CCC4=CC(=O)CC[C@@]43C)[C@@H]1CC[C@@H]2C(=O)CO	inactive	0.237 µM (active)	inactive	inactive	–	inactive	inactive	inactive	inactive	–	–	–	–
O=Cc1ccccc1O	inactive	inactive	inactive	inactive	inactive	inactive	inactive	inactive	inactive	–	–	–	–
CC(=O)C1(C)CC2=C(CCCC2(C)C)CC1C (stereo not drawn)	inactive	–	–	inactive	inactive	inactive	inactive	inactive	inactive	–	–	–	–
Nc1ncn([C@@H]2O[C@H](CO)[C@@H](O)[C@H]2O)c(=O)n1	inactive	–	–	inactive	inactive	inactive	inactive	inactive	inactive	–	–	–	–
Nc1ncnc2nc[nH]c12	inactive	inactive	inactive	inactive	inactive	inactive	–	inactive	–	–	–	–	–
CN(C)c1nc(N(C)C)nc(N(C)C)n1	inactive	–	–	inactive	inactive	inactive	inactive	inactive	inactive	–	–	–	–
c1cc(N(CC2CO2)CC2CO2)ccc1OCC1CO1 (stereo not drawn)	54.5 µM (active)	inactive	48.6 µM (active)	–	inactive	inactive	–	inactive	inactive	–	–	–	–
C[C@]12CCC(=O)C=C1CC[C@@H]1[C@@H]2C(=O)C[C@@]2(C)[C@H]1CC[C@]2(O)C(=O)CO	inactive	–	11.9 µM (active)	inactive	inactive	inactive	–	inactive	–	–	–	–	–
c1ccc2c(c1)c1cccc3ccc4cccc2c4c31	inactive	inactive	inactive	inactive	inactive	inactive	–	inactive	inactive	–	–	–	–
C=C(C)C1CC=C(C)CC1 (stereo not drawn)	inactive	inactive	inactive	inactive	inactive	inactive	–	inactive	–	–	–	–	–
COC(=O)Nc1nc2ccc(S(=O)c3ccccc3)cc2[nH]1 (stereo not drawn)	inactive	inactive	–	inactive	inactive	inactive	–	inactive	inactive	–	–	–	–
CC(C(=O)O)c1cccc(C(=O)c2ccccc2)c1 (stereo not drawn)	inactive	inactive	inactive	inactive	inactive	inactive	–	–	inactive	–	–	–	–
CC(C)(C)NC(=O)[C@H]1CC[C@H]2[C@@H]3CC[C@H]4NC(=O)C=C[C@]4(C)[C@H]3CC[C@]12C	inactive	inactive	–	inactive	inactive	inactive	inactive	inactive	inactive	–	–	–	–
CC(=O)Oc1ccccc1C(=O)Nc1ncc([N+](=O)[O-])s1	24.8 µM (active) and 23.7 µM (active)	inactive	–	–	–	14.1 µM (active) and 8.49 µM (active)	–	–	inactive	–	–	–	–

From PubChem BioAssay (Tox21)
